From ChEMBL document CHEMBL1201862, “PubChem BioAssay data set” (2004)
Where “and” joins values, the source holds several entries; their conditions need not be identical. Identical values can stand only once. Out of some 1,500 compounds screened, about 140 (9.3%) were called active. How the calls were made is not given here. The entries come from a sample that favours actives as a whole.

Test: false positives in methylated H4 peptide AlphaScreen detection – biochemical, cherry-picked samples, artefact control for NSD2 inhibitor project, dose response (AID 1053174);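 further: actives lower the AlphaScreen signal from the preloaded product and count as artifacts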

AbsAC35, active:
N#C/C(=C/c1ccc(O)c(O)c1)c1nc2ccccc2[nH]1 15 µM
O=S(=O)(O)c1cc(O)c(N=Nc2ccc(O)cc2O)c2ccccc12 12.8 µM
Cc1ccc(NC(=O)CCCCCC2NC(=O)NC2C)cc1 (stereo not given) 13.9 µM
O=C(O)CCNc1ccc(NCCC(=O)O)c2c1C(=O)c1ccccc1C2=O 11.8 µM
O=S(=O)(O)c1cc(Cl)cc(N=Nc2ccc(O)cc2O)c1O 14.5 µM
O=[N+]([O-])c1ccccc1/C=C\C=N\N1CCN(c2ccccc2)CC1 17.5 µM
CC1CCCC(C)N1/N=C/c1ccc(O)c(O)c1 (stereo not given) 10.9 µM
Cc1ccc(C)c(S(=O)(=O)/N=C2\C=C(NS(=O)(=O)c3ccccc3)C(=O)c3ccccc32)c1 11.3 µM
CCn1nc([N+](=O)[O-])c(C(C#N)c2nc3cc(C(F)(F)F)ccc3s2)c(Cl)c1=O (stereo not given) 22.2 µM
Cc1ccc2[nH]c(/C(C#N)=C/c3ccc(O)c(O)c3)nc2c1 22.9 µM
CC1=NN(c2ccccc2)C(=O)C1/C=C1\NC(=S)NC1=O (stereo not given) 28.8 µM
CCc1ccc(S(=O)(=O)/N=C2\C=C(NS(=O)(=O)c3ccccc3)C(=O)c3ccccc32)cc1 15.7 µM
CCN1/C(=C/c2ccc3cc(C)ccc3[n+]2CC)Sc2cc(C)c(C)cc21 19.3 µM and 11.4 µM
NCCc1c(-c2ccccc2)n(-c2ccccc2)c2ccccc12 18.5 µM
CC(C)c1ccc(S(=O)(=O)/N=C2\C=C(NS(=O)(=O)c3ccccc3)C(=O)c3ccccc32)cc1 11.3 µM
Cc1cc(C=O)c(C)n1-c1ccc(N2CCCCC2)c([N+](=O)[O-])c1 17.3 µM
CN(C=[N+](C)C)c1cccc2c1C(=O)c1ccccc1C2=O 15.2 µM
Cc1ccccc1NC1=C/C(=N\S(=O)(=O)c2ccc(C(=O)O)cc2)c2ccccc2C1=O 11.8 µM
CCS(=O)(=O)C1=NN2C(=N)/C(=C\c3ccc(SCc4ccco4)o3)C(=O)N=C2S1 18.7 µM
O=C(O)c1ccccc1N=N/C(=N/Nc1cc(S(=O)(=O)O)ccc1O)c1ccccc1 13.7 µM
O=C1N=C(Nc2ccccc2Cl)S/C1=C\c1cccc([N+](=O)[O-])c1O 17.4 µM
Cc1cccc(C)c1N=Nc1c(C)cc(O)cc1C 20.6 µM
Cc1ccc(S(=O)(=O)/N=C2\C=C(Nc3cccc(C(=O)O)c3)C(=O)c3ccccc32)c(C)c1 11.5 µM
CC1COCC(C)N1C1=C(Cl)C(=O)c2ccccc2C1=O (stereo not given) 12.2 µM
COc1cc(OC)c(OC)cc1CCC(C)NCCC(c1ccccc1)c1ccccc1 (stereo not given) 11.1 µM
O=[N+]([O-])c1ccc(N2CCCC2)cc1N1CCCC1 18.9 µM
CCN(c1ccccc1)S(=O)(=O)c1cc(C(=O)O)ccc1C 17.7 µM
COc1ccccc1-c1nnc2n1N=C(c1ccc(O)c(O)c1)CS2 18.5 µM
O=C(CN1CCN(S(=O)(=O)c2ccc(Cl)cc2)CC1)c1ccc(O)c(O)c1 14.7 µM
O=C(Oc1ccccc1)c1cc(O)c(O)c(O)c1 17.2 µM
O=C1/C(=C\c2cccc(O)c2O)SC(=S)N1Cc1ccccc1 14.9 µM
CN(C)c1ccc(CNCCC(Cc2ccccc2)c2ccco2)cc1 (stereo not given) 16.6 µM
O=C1NC(=O)/C(=C\c2ccc(O)cc2O)S1 18.9 µM
CC1=C/C(=C\c2ccc(Br)o2)C(=O)O1 25.7 µM
N=C1/C(=C/c2ccc(O)c(O)c2)C(=O)N=C2SC(CC(=O)N3CCCC3)=NN12 10.6 µM
CN(C)C=O.O=C(O)c1ccccc1NS(=O)(=O)c1ccc(N/N=C/c2ccc(O)c(O)c2)c([N+](=O)[O-])c1 10.8 µM
Cc1[nH]c(O)nc1C(=O)CCCCC(=O)OCC(=O)Nc1ccccn1 11.4 µM
CC(=O)c1ccc2c(c1)C1C=CCC1C(C(=O)O)N2 (stereo not given) 13.9 µM
O=C(Cc1nnc(NC(=O)c2ccccc2)s1)N/N=C\c1ccc(O)c(O)c1 10.6 µM
N#C/C(=C/c1ccc(O)c(O)c1)C(=O)NCc1ccc(Cl)cc1 14.6 µM
CC(C)c1ccc(S(=O)(=O)N2CCN(CC(=O)c3ccc(O)c(O)c3)CC2)cc1 14.6 µM
CCN(CC)c1ccc2c(-c3ccc(S(=O)(=O)O)cc3S(=O)(=O)[O-])c3ccc(=[N+](CC)CC)cc-3oc2c1 14.9 µM
Cc1ccc(-n2[nH]c(C)c(/C=N/Nc3ccc([N+](=O)[O-])cc3[N+](=O)[O-])c2=O)cc1C 13.4 µM
Cc1cc2c(=Cc3ccc(N(C)C)cc3)c3ccccc3n2[n+]1C 14.4 µM
O=C(/C=C/c1ccc(O)c(O)c1)c1ccccc1O 20.7 µM
CCN(CC)c1ccc(/C=C/c2ccc3ccc(OC)cc3[n+]2CC)cc1 11.4 µM
CC(C)(C)c1ccc(S(=O)(=O)/N=C2\C=C(NS(=O)(=O)c3ccccc3)C(=O)c3ccccc32)cc1 13 µM
COCC/N=c1\scc(-c2ccco2)n1/N=C/c1ccc(O)c(O)c1O 11.7 µM
O=C(O)CCCNc1cc(N2CCN(C(=O)c3ccco3)CC2)c2noc3c2c1C(=O)c1ccccc1-3 11.2 µM
O=C(COC(=O)c1ccccc1)Nc1ncc([N+](=O)[O-])s1 21.8 µM
COc1ccc(S(=O)(=O)N2CCN(CC(=O)c3ccc(O)c(O)c3)CC2)cc1 12.5 µM
Nc1ccc(Nc2ccccc2)c(S(=O)(=O)O)c1 31.6 µM
COc1cccc2c(SCC(=O)N/N=C/c3ccc(O)c(O)c3)cc(C)nc12 12.7 µM
CSc1ccc(/C=N/Nc2cccc(C(=O)O)c2)cc1 12 µM
CCCn1nc([N+](=O)[O-])c(C(C#N)c2nc3ccccc3s2)c(Cl)c1=O (stereo not given) 13.4 µM
